# Compounds without any hit were thinned out: in the full panel of roughly 83,000, 20% have a hit.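 Each cell line was grown in a 96-well plate and treated with one concentration of compound for 48 hours. Values below 10 were considered active.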 Unmarked numbers belong to inactive results. The source made the active and inactive calls.
# Tested on: HCT-15 colon
# Test: NCI-60 one-dose screen, 48 h (100 = growth as untreated, 0 = no growth, -100 = all killed)
# Conditions: 10 µM unless noted
row,Compound,growth
1,Cc1nn2c(-c3nc4cc(Cl)c(Cl)cc4[nH]3)c(-c3ccc(F)cc3)nc2s1,76.8%
2,COc1ccc(-n2c(/C=C/c3ccc(O)c(OC)c3)cc(/C=C/c3ccc(O)c(OC)c3)nc2=O)cc1,59%
3,Cc1ccc2oc(=O)cc(-c3sc(N4CCCCC4)nc3-c3ccccc3)c2c1,96.9%
4,Nc1c2c(nc3ccc(Cl)cc13)CC(c1ccc(O)cc1)CC2=O (stereo not given),29.3%
5,O=C1c2ccccc2C(=Cc2ccccc2)c2ccccc21,7.88% (active)
6,C/C(=N\NC(=O)C(C)SC(C)C(=O)N/N=C(\C)c1cccnc1)c1cccnc1 (stereo not given),102%
7,O=C1CCC/C=C\C[C@H]2C=C(Cl)C(=O)/C2=C/C[C@H](CCCCC(F)(F)F)OC(=O)CCC/C=C\C[C@H]2C=C(Cl)C(=O)/C2=C/C[C@H](CCCCC(F)(F)F)O1,1.46% [7.5 µM] (active)
8,O=C1/C(=C\c2ccco2)SC(=S)N1CCc1ccc(O)cc1,92.7%
9,O=C(O)/C(=C/c1ccc(O)cc1)c1ccccc1,104%
10,CCCCC/C(=C\c1ccccc1)C1OC(C)C(C)O1 (stereo not given),109%
11,Cc1cc(C=O)c(C)c2c1[nH]c1ccccc12,99.8%

# Tested on: HT29 colon
# Test: as above
# Conditions: 10 µM unless noted
row,Compound,growth
1,C=C(C)[C@@H]1CC[C@]2(C(=O)N3CCCNCC3)CC[C@]3(C)[C@H](CC[C@@H]4[C@@]5(C)CCC(=O)C(C)(C)[C@@H]5CC[C@]43C)[C@@H]12,61%
2,CCCCC[C@H]1CC=C2C(=O)C(Cl)=C[C@@H]2CC=CCCCC(=O)O[C@@H](CCCCC)CC=C2C(=O)C(Cl)=C[C@@H]2CC=CCCCC(=O)O[C@@H](CCCCC)CC=C2C(=O)C(Cl)=C[C@@H]2CC=CCCCC(=O)O1,44.4% [8 µM]
3,Cn1c(=O)c2c(ncn2CCC(=O)Nc2ccc(F)cc2)n(C)c1=O,94%
4,COc1ccc(-c2cc(-c3c(C)oc4cc5occc5c(OC)c4c3=O)nc(N)c2C#N)cc1OC,67%
5,COc1cc(NC(C)CN(CC(C)C)C(C)C)c2ncccc2c1 (stereo not given),97.5%
6,COc1ccc(/C=C/C(=O)NCC(C)O)cc1 (stereo not given),95.1%
7,Cc1cc(N(CCCNc2ccnc3cc(Cl)ccc23)Cc2ccco2)nc(Cl)n1,22.1%
8,Cc1c(C)c2c(c(C)c1NC(=O)CCCCCCC(=O)O)CCC(C)(CCCC(C)CCCC(C)CCCC(C)C)O2 (stereo not given),39.8%
9,CN(C)c1ccc(N=C2C=CC(=O)C=C2)cc1,97.1%
10,Fc1ccc(NCc2nnc(-c3ccc(Cl)cc3)o2)cc1,70%
11,COc1ccc(OCC(CO)N2CCN(c3ccccc3)CC2)cc1 (stereo not given),98.2%
12,CCCCC(=O)OC1CCCCC1C (stereo not given),88.2%
13,COc1ccc2c(c1)c(-c1nc(-c3cn(C)c4ncccc34)cs1)cn2CCN,74.5%
14,COc1ccc(CCN2C(=O)C(C)(C)SC2=S)cc1OC,105%
15,Cc1nnc2nc(N)[nH]n2c1=O,104%
16,COc1cccc(-c2nn(-c3ccccc3)cc2-c2ccnc(NCCNS(=O)(=O)c3cccc(F)c3)c2)c1,16.9%
17,Cc1cc(Cl)c2c(N(C)C)cccc2n1,78%
18,COc1ccccc1-n1cnc(N)c1C(=O)c1cc(OC)c(OC)c(OC)c1,11.7%
19,Cc1cc(N2CCCCC2)nc(N(CCNc2ccnc3cc(Cl)ccc23)Cc2ccco2)n1,6.61% (active)
20,N#CC1=C(N)Oc2c(c(N)nn2-c2ccccc2)C1c1ccc(Cl)cc1Cl (stereo not given),115%

row,Compound,growth
1,COc1ccc(NC(=O)c2ccc3c(c2)nc(-c2cc4ccccc4[nH]c2=O)n3-c2cc(C(C)(C)C)[nH]n2)cc1,106%
2,N#CC1=C(N)Oc2c(sc3c(F)cccc23)C1c1ccc(Cl)cc1 (stereo not given),15.6%
3,Cc1ccc(Cc2cnc(NC(=O)/C=C/c3cccc(C)c3)s2)cc1,0.0384% (active)
4,Oc1cccc2oc(=S)[nH]c12,113%
5,COc1cc(/C=C/c2cc(/C=C/c3ccc(O)c(OC)c3)n(-c3ccccc3)c(=O)n2)ccc1O,-13% (active)
6,NC(=O)NCC1CCCCC1,102%
7,N#Cc1cnc2cc(OC[C@@H](O)CO)c(NC(=O)CC3CSSC3)cc2c1Nc1ccc(OCc2cccc(F)c2)c(Cl)c1,-81.6% (active)
8,CC(=O)OCCCCCCn1c2ccccc2c2c3c(c4c5ccccc5n(C)c4c21)C(=O)N(O)C3=O,23.7%
9,Cc1nn2c(-c3nc4cc(Cl)c(Cl)cc4[nH]3)c(-c3ccc(F)cc3)nc2s1,20%
10,COc1ccc(-n2c(/C=C/c3ccc(O)c(OC)c3)cc(/C=C/c3ccc(O)c(OC)c3)nc2=O)cc1,-59.1% (active)
11,Cc1ccc2oc(=O)cc(-c3sc(N4CCCCC4)nc3-c3ccccc3)c2c1,99.9%
12,Nc1c2c(nc3ccc(Cl)cc13)CC(c1ccc(O)cc1)CC2=O (stereo not given),101%
13,O=C1c2ccccc2C(=Cc2ccccc2)c2ccccc21,0.453% (active)
14,C/C(=N\NC(=O)C(C)SC(C)C(=O)N/N=C(\C)c1cccnc1)c1cccnc1 (stereo not given),94.1%
15,O=C1CCC/C=C\C[C@H]2C=C(Cl)C(=O)/C2=C/C[C@H](CCCCC(F)(F)F)OC(=O)CCC/C=C\C[C@H]2C=C(Cl)C(=O)/C2=C/C[C@H](CCCCC(F)(F)F)O1,-50.5% [7.5 µM] (active)
16,O=C1/C(=C\c2ccco2)SC(=S)N1CCc1ccc(O)cc1,114%
17,O=C(O)/C(=C/c1ccc(O)cc1)c1ccccc1,104%
18,CCCCC/C(=C\c1ccccc1)C1OC(C)C(C)O1 (stereo not given),81.3%
19,Cc1cc(C=O)c(C)c2c1[nH]c1ccccc12,93.2%
